{"source": "ChEMBL document CHEMBL3988442", "about": "“University of Dundee, Small-Polar-MMV Screening Library” (2021)", "note": "Out of some 48,000 compounds screened, about 13,000 (27%) showed an effect of 50% or more. Some of the results follow."}
{"tested_on": "Wolbachia pipientis", "assay": "Anti-Wolbachia Cell-Based Screen", "assay_type": "functional", "set-up": "scale not given: in the data most compounds retested in dose-response had high values", "settings": "5 µM", "units": {"Percent Effect": "%"}}
{"smiles": "N#Cc1cccc(C(=O)Nc2ccc([C@@H](O)[C@H]3COCC(=O)N3)cc2)c1", "Percent Effect": -8.801}
{"smiles": "Cc1cc(=O)c2ccccc2n1CC1CCN(C(C)C)C1", "note": "(stereo unspecified)", "Percent Effect": -7.176}
{"smiles": "Fc1ccc(-c2nc(CNC3CCc4ncnn4C3)co2)cc1", "note": "(stereo unspecified)", "Percent Effect": 119.4}
{"smiles": "Cc1ccc2nc(CN3CCCCC3CCN3CCOCC3)cn2c1", "note": "(stereo unspecified)", "Percent Effect": 98.48}
{"smiles": "Cn1ccc(CNC(=O)Nc2ccc(S(=O)(=O)C(F)F)cc2)c1", "Percent Effect": -20.88}
{"smiles": "CCS(=O)(=O)Nc1cnn(Cc2cccc(F)c2)c1", "Percent Effect": 105.7}
{"smiles": "c1ccc(CCCN2CC[C@H](c3nnc(-c4cccnc4)o3)C2)cc1", "Percent Effect": 5.165}
{"smiles": "CC(C)=CCN1Cc2nnc(C3CCOCC3)n2C(Cc2c[nH]cn2)C1", "note": "(stereo unspecified)", "Percent Effect": -4.476}
{"smiles": "O=C(CCc1ccc(Cl)cc1)N1CCC(O)(C(F)(F)F)C1", "note": "(stereo unspecified)", "Percent Effect": 8.106}
{"smiles": "c1ccc(CCN2CCN(C3CCOC4(CCOCC4)C3)CC2)nc1", "note": "(stereo unspecified)", "Percent Effect": 69.95}
{"smiles": "COc1ccc(CC(=O)NCCNS(=O)(=O)c2ccc(C)cc2)cc1", "Percent Effect": 90.25}
{"smiles": "O=C(O)C(F)(F)F.O=C(O)C(F)(F)F.O=C(c1ccncc1)N1CC[C@@H]2[C@@H](CC1)OCCN2c1cccnc1", "Percent Effect": -4.707}
{"smiles": "CCOc1ccc(Cl)cc1C(C(=O)O)N1CCOCC1", "note": "(stereo unspecified)", "Percent Effect": -18.5}
{"smiles": "O=C(NS(=O)(=O)c1cccc(C(F)(F)F)c1)c1cscn1", "Percent Effect": 5.239}
{"smiles": "Cc1nc(CN2CCN(C)C(=O)C23CCN(C(C)C)CC3)cs1.O=C(O)C(F)(F)F", "Percent Effect": 114.4}
{"smiles": "CCS(=O)(=O)N1CCCC2(COCCN(c3nncs3)C2)C1", "note": "(stereo unspecified)", "Percent Effect": -5.345}
{"smiles": "CCOCc1nn(CC2CC2)c2c1CN(Cc1cccs1)CC2.O=C(O)C(F)(F)F.O=C(O)C(F)(F)F", "Percent Effect": 105}
{"smiles": "O=C1N(Cc2ccc(F)c(F)c2)CCCC12CCN(C1CCSCC1)C2", "note": "(stereo unspecified)", "Percent Effect": -6.504}
{"smiles": "Cc1n[nH]c(C2CN(C(=O)c3ccn(C)c(=O)c3)CCO2)n1", "note": "(stereo unspecified)", "Percent Effect": 0.6849}
{"smiles": "OC1CCN(Cc2cc3c(cc2Br)OCCO3)CC1", "Percent Effect": 23.9}
{"smiles": "CC(C1CCN(Cc2c(Cl)cncc2Cl)CC1)N1CCN(C)CC1", "note": "(stereo unspecified)", "Percent Effect": -10.06}
{"smiles": "O=C(Cn1nc2ccccc2n1)N1CCCC(O)(CO)C1", "note": "(stereo unspecified)", "Percent Effect": -10.36}
{"smiles": "Cc1noc(C)c1CN1CCCC1c1nnc2ccccn12", "note": "(stereo unspecified)", "Percent Effect": 107.8}
{"smiles": "Cc1cc(=O)n(CC(=O)Nc2ccc(C(N)=O)cc2)nc1C", "Percent Effect": 4.74}
{"smiles": "Cc1nnc(CN2CCN(Cc3nccn3C)CC2)n1C", "Percent Effect": -10.76}
{"smiles": "c1cnnc(N2CCCC(NCc3ccc(-n4cccn4)cc3)C2)c1", "note": "(stereo unspecified)", "Percent Effect": -2.089}
{"smiles": "COCC(=O)N1CCC2(CC1)CC(OC)c1ccc(F)cc12", "note": "(stereo unspecified)", "Percent Effect": -1.265}
{"smiles": "CCCn1nc(C)c(CNC(=O)C2COc3c(cccc3OC)C2)c1C", "note": "(stereo unspecified)", "Percent Effect": -7.419}
{"smiles": "CN1[C@@H](C(=O)NCC2CC2)C[C@H]2CN(Cc3ccsc3)C[C@H]21.O=C(O)C(F)(F)F.O=C(O)C(F)(F)F", "Percent Effect": 106.3}
{"smiles": "O=C1N(CCCc2ccccc2)CCCC1(O)CN1CCC(CO)CC1", "note": "(stereo unspecified)", "Percent Effect": -7.352}
{"smiles": "CCc1oc(C(=O)NC(C)c2ncn[nH]2)cc1CN1CCCC1", "note": "(stereo unspecified)", "Percent Effect": 82.75}
{"smiles": "CCCC1c2cccn2CCN1C(=O)Cn1cnc2sc(C)cc2c1=O", "note": "(stereo unspecified)", "Percent Effect": 146.6}
{"smiles": "CC(C(=O)NCc1cccc(N2CC=CC2)c1)n1cccn1", "note": "(stereo unspecified)", "Percent Effect": -4.465}
{"smiles": "Cc1csc(CNC(=O)NCC(O)c2ccc(F)c(F)c2)n1", "note": "(stereo unspecified)", "Percent Effect": -9.167}
{"smiles": "Cc1cc(C(=O)N2CCC(c3nccn3CCCN(C)C)CC2)no1", "Percent Effect": 1.64}
{"smiles": "NC(=O)N1CCCCCC1C1CCN(c2nccc(C(F)(F)F)n2)CC1", "note": "(stereo unspecified)", "Percent Effect": -6.613}
{"smiles": "Cn1ccc(C(=O)N2CCC(Cc3cnc4[nH]ccc4c3)C2)n1", "note": "(stereo unspecified)", "Percent Effect": 135.4}
{"smiles": "OCc1cc2ccccc2nc1N1CCCC1", "Percent Effect": 4.126}
{"smiles": "O=C(c1cccs1)N1C[C@H]2CC[C@@]3(N=C(c4ccccc4)NC3=O)[C@H]2C1", "Percent Effect": 7.494}
{"smiles": "Cc1cc(C)cc(NC(=O)CN2CCCC(n3cncn3)C2)c1", "note": "(stereo unspecified)", "Percent Effect": 8.702}
{"smiles": "O=C(NCCc1ccc(Cl)cc1)c1coc(CN2CCOCC2)c1", "Percent Effect": -3.788}
{"smiles": "Cc1cnn(CCNCC(O)COc2c(C)ccc(C)c2C)c1", "note": "(stereo unspecified)", "Percent Effect": -3.427}
{"smiles": "COc1c(C2CCCN2CC(=O)Nc2nc(C)cs2)c(C)nn1C", "note": "(stereo unspecified)", "Percent Effect": -2.535}
{"smiles": "CN(C)C(CNCc1nc(-c2ccsc2)no1)c1ccsc1", "note": "(stereo unspecified)", "Percent Effect": 7.6}
{"smiles": "Cc1ncc(C(=O)N2CCCC(n3cccn3)C2)s1", "note": "(stereo unspecified)", "Percent Effect": 111.9}
{"smiles": "CC(C)Nc1nc2c(c(NC3CC3)n1)CCN(Cc1nccn1C)CC2.O=C(O)C(F)(F)F", "Percent Effect": 5.459}
{"smiles": "Cc1noc(C)c1CN1CCC2(CC1)CC(Oc1cccnc1)C2.O=C(O)C(F)(F)F.O=C(O)C(F)(F)F", "Percent Effect": 7.225}
{"smiles": "O=C(O)C(F)(F)F.O=C1COC2(CCN(Cc3ccoc3)CC2)CN1c1ccccc1", "Percent Effect": 110.1}
{"smiles": "O=C(O)C(F)(F)F.O=C(O)C(F)(F)F.c1cnc(N2CCC3(CC2)CC(NCC2CC2)c2ccccc23)nc1", "note": "(stereo unspecified)", "Percent Effect": 1.529}
{"smiles": "CCOCCCn1c(NC(=O)c2cc(C)no2)nc2ccccc21", "Percent Effect": 106.1}
{"smiles": "CC(C)c1cccc(S(=O)(=O)NCCCN2CCC(O)CC2)c1", "Percent Effect": -12.32}
{"smiles": "Cc1nc[nH]c1CN(Cc1ccc(F)cc1)C1CC(C)(C)NC(C)(C)C1", "Percent Effect": 102.8}
{"smiles": "Cc1cc(C)c2nc(C)c(C(=O)N3CCC(CCN(C)C)CC3)cc2c1", "Percent Effect": 84.1}
{"smiles": "CN1CC(=O)N(c2cccc(F)c2)CC12CCN(CCO)C2.O=C(O)C(F)(F)F.O=C(O)C(F)(F)F", "note": "(stereo unspecified)", "Percent Effect": 1.497}
{"smiles": "O=C(O)C(F)(F)F.O=C(c1ccc(F)cc1)N1C[C@@H]2COC[C@]2(COc2cccnc2)C1", "Percent Effect": 125.5}
{"smiles": "CC(C)NC(=O)[C@@H]1CN(Cc2nccs2)C[C@H]2OCC[C@H]21", "Percent Effect": -53.61}
{"smiles": "CC(C)(CNC(=O)C1(c2ccccc2)CCOCC1)C(=O)O", "Percent Effect": 1.32}
{"smiles": "Cc1cc(CN2CC[C@H]3OCC[C@@]3(C(=O)NCc3ccco3)C2)no1.O=C(O)C(F)(F)F", "Percent Effect": -7.292}
{"smiles": "CCC(=O)N(CC)CCc1nccs1", "Percent Effect": -20.38}
{"smiles": "CCC1CN(CC(=O)N2CCC2)CCN1CCOC", "note": "(stereo unspecified)", "Percent Effect": 4.498}
{"smiles": "COc1ccc(CN2Cc3nnn(C)c3C(COCCN(C)C)C2)cc1.O=C(O)C(F)(F)F.O=C(O)C(F)(F)F", "note": "(stereo unspecified)", "Percent Effect": 106.7}
{"smiles": "Cc1cc(NC(=O)N2CCOC(C(N)=O)C2)ccc1Br", "note": "(stereo unspecified)", "Percent Effect": 158.4}
{"smiles": "Cc1nc(CN2C[C@@H]3CN(C(=O)c4ccoc4C)C[C@@H]3C2=O)cs1", "Percent Effect": -24.28}
{"smiles": "CC[C@H](Nc1nc(C(C)C)nc2c1cnn2C)c1ccccc1", "Percent Effect": -13.66}
{"smiles": "CN(C)c1ncc(-c2cccc(C(N)=O)c2)c(C2CNCCO2)n1.Cl", "note": "(stereo unspecified)", "Percent Effect": 103.6}
{"smiles": "Cc1cnc(CN2CCCC(c3cc(C(N)=O)[nH]n3)C2)o1", "note": "(stereo unspecified)", "Percent Effect": 1.908}
{"smiles": "CN(C)c1cc(CNCc2cccc3c2OCCO3)ccn1", "Percent Effect": -14.59}
{"smiles": "O=C([C@H]1CCCO1)N1CCC2(CCCN(CCOc3ccccc3)C2)C1", "note": "(stereo partly specified)", "Percent Effect": 105.8}
{"smiles": "CCCS(=O)(=O)N1CCC2(CCC(=O)N(CCc3ccccc3)C2)CC1", "Percent Effect": 19.11}
{"smiles": "O=C(CN1C[C@H]2CC[C@@H]1CN(Cc1ccccn1)C2)NCc1cccs1", "Percent Effect": 1.062}
{"smiles": "Cc1c[nH]c(C(=O)N2CCn3nc(C(=O)NC4CC4)cc3C2)n1", "Percent Effect": -2.025}
